# Rows were chosen to be rich in hits. Some 2.6% of all compounds tested hit in one or more screens of this group.
# AI-2 QS modul: modulates the Vibrio harveyi AI-2 quorum sensing system; 300,000 compounds, 0.4% hits; Vibrio harveyi JMH597 AI-2 luminescence/OD600 ratio, 9 h; stronger effect = lower value; strain lacks LuxN and CqsS sensors; 0 = neutral-control median; activity change, % at 7.5 µM; AID 2094; in the data active = activity change below about -75%, passing the limit was not always enough;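 also: luminescence divided by OD600 gain over 9 h not by final OD600 alone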
# ABCB6 inh 2: human ABCB6 transporter inhibition. Q9NP58. K562-ABCB6 porphyrin accumulation, flow cytometry, 1 h; stronger effect = lower value. fluorescence ratio to DMSO, % at 10 µM. 360,000 compounds, 0.19% hits. AID 602162;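 active = fluorescence ratio to DMSO below 75%, the collection mean minus 3 SD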;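 also: signal is porphyrin accumulated inside mitochondria; 100% equals median channel fluorescence of DMSO control wells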
# PABP FP inh: PABP-poly(A) binding inhibition. P11940. PABP-poly(A) RNA binding, fluorescence polarization. calls only at 35 µM. 290,000 compounds, 1% hits. AID 2014;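 also: calls also rest on retests at 20 µM and on dose response follow-up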
# eIF4H FP inh: inhibitors of RNA binding by human eIF4H. Q15056. eIF4H fluorescence polarization binding assay. inhibition, % at 35 µM. 290,000 compounds, 0.94% hits. AID 2012;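 also: calls also rest on retests at 20 µM and on dose response follow-up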
# PABP1 MLLE inh: inhibitors of microRNA-mediated deadenylation, human PABP1 MLLE binding. GST-MLLE / FITC-PAM2 fluorescence polarization. 360,000 compounds, 0.36% hits. AID 588489. inhibition, % at 20 µM; in the data active = inhibition above about 35%, passing the limit was not always enough;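 also: plate controls were DMSO wells with GST-MLLE for no effect and wells lacking GST-MLLE protein for full effect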
# PHOSPHO1 inh: inhibitors of human PHOSPHO1 phosphatase | Q8TCT1 | recombinant PHOSPHO1, absorbance phosphatase assay | inhibition, % at 13.3 µM | 290,000 compounds, 1.1% hits | AID 1565; in the data active = inhibition above about 60%
# Target sequence (Q8TCT1 whole entry, looked up): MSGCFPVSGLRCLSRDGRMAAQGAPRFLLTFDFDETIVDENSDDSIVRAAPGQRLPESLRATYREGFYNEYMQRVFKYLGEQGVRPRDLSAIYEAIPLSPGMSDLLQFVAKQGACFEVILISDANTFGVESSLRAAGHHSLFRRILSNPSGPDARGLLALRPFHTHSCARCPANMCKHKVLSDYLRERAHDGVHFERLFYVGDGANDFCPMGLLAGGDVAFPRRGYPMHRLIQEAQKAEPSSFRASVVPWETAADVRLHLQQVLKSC
# The depositor's hits bear a star; i = inactive; u = inconclusive; x = not tested or not shown; + = active, no number. Unless noted, no rule for the calls is given here.
SMILES,AI-2 QS modul,ABCB6 inh 2,PABP FP inh,eIF4H FP inh,PABP1 MLLE inh,PHOSPHO1 inh
Cc1cc(OCCCN2CCC(C(O)(c3ccccc3)c3ccccc3)CC2)ccc1Br,x,87,x,x,x,x
Cc1ccc2cc(C3C(C#N)=C(N)Oc4c3ccc3cccnc43)c(=O)[nH]c2c1 (centres undefined),18,100,i,25,-13,42
O=C(O)COn1c(-c2ccccc2)nc2ccc([N+](=O)[O-])cc21,12,103,+,104,34,42
CCSc1nc2sc3c(c2c(=O)n1C1CCCCC1)CCN(C)C3,x,95,i,11,-17,60*
O=C(CN1C(=O)NC(Cc2ccccc2)C1=O)Nc1ccccc1 (centres undefined),-46,92,i,-9,-3,10
Cc1cnc(C(=O)OCC(=O)c2c[nH]c3ccccc23)cn1,x,122,x,x,-27,x
O=c1[nH]cnc2scc(-c3ccc(-c4ccccc4)cc3)c12,10,99,+,59,-7,12
COc1ccccc1CNC(=O)c1ccc2c(=O)n3c(nc2c1)CCCCC3,15,97,i,-3,1,65*
CC[C@H](C)NC(=O)CCCCCn1c(=S)[nH]c2c([nH]c3ccc(OC)cc32)c1=O,16,93,i,-7,-26,4
COc1cc(-c2cnc3c(NC=O)cc(-c4ccccc4Cl)cn23)cc(OC)c1OC,x,102,x,x,-21,x
O=C(NNc1nc2ccc(F)cc2s1)c1cccc(F)c1,-119*,98,i,9,-125,-16
C[C@@H]1CN([C@H](C)CO)C(=O)c2cc(-c3ccccc3)cnc2O[C@@H]1CN(C)C(=O)C1CCOCC1,x,97,x,x,-10,x
CC(C)OCCCNC(=O)c1sc(=S)n(C)c1N,-4,97,i,-10,41*,33
c1ccc(CCCc2nc(-c3cccnc3)no2)cc1,-62,96,i,-2,-1,29
COC(=O)[C@H](CC(C)C)NC(=O)/C=C/[C@H]1O[C@@H](n2ccc(=O)[nH]c2=O)[C@H](O)[C@@H]1O,x,99,x,x,-11,x
CCCCCCCCCCC(C(=O)O)C1(C(=O)O)CCC(=O)O1 (centres undefined),x,110,x,x,-4,x
CCOc1ccc2[nH]c(=S)[nH]c2c1,27,90,i,-13,-6,103*
CCC(C)NC(=O)[C@H]1N2C(=O)c3c(ccc(OC)c3OC)C2SC1(C)C (some centres undefined),4,96,i,6,43*,42
CC(=O)c1ccc(N2CCN(C(=O)CCCn3c(=S)[nH]c4cc5c(cc4c3=O)OCO5)CC2)cc1,x,96,i,2,-59,63*
COC(=O)c1scc2c(=O)cc(C(F)(F)F)[nH]c12,-2,99,i,48,56*,10
CCn1c(C)c(C(C)=O)c(N2CCN(c3ccccc3)CC2)nc1=S,1,110,+,128*,-1,30
CN(C)c1ccc(/C=N/n2c(COc3ccccc3)n[nH]c2=S)cc1,15,105,i,10,-57,79*
CCOc1ccc(-n2c(SC(C)C)nc3c(c2=O)SCC3)cc1,13,100,+,76,8,9
COc1ccc(C(=O)C[N+]2(C)CCOCC2)cc1,19,104,x,x,-131,80*
O=C1NN(c2ccccc2)C(=O)/C1=C/c1ccc(-c2ccc(Cl)c(C(=O)O)c2)o1,37,103,i,13,2,-7
SMILES,AI-2 QS modul,ABCB6 inh 2,PABP FP inh,eIF4H FP inh,PABP1 MLLE inh,PHOSPHO1 inh
O=C(Cc1ccc(Cl)cc1)OCc1nnc(-c2ccccc2)o1,13,101,i,-1,-11,60*
O=C(NCc1ccco1)c1sc(=S)n2c1[nH]c(=O)c1ccccc12,33,96,i,5,45*,54
C[C@@H]1CN([C@H](C)CO)S(=O)(=O)c2ccc(C#Cc3ccccc3)cc2O[C@H]1CN(C)C(=O)Nc1ccc2c(c1)OCO2,x,102,x,x,7,x
Cc1ccc(-c2ccc(/C=N/NC(=S)Nc3ccccc3)o2)cc1[N+](=O)[O-],33,106,i,5,38*,-5
c1coc(-c2nnc3sc(Cc4cccs4)nn23)c1,3,92,+,77*,-20,-12
COc1ccc(S(=O)(=O)N(CC(=O)Nc2ccc3c(c2)OCO3)c2ccccc2OC)cc1,6,116,i,-5,-12,9
CCOC(=O)[C@]12CCCC=C1N(Cc1cccc3ccccc13)C(=O)[C@H](CC(=O)N1CCC(c3ccccc3)CC1)C2,x,92,x,x,x,x
CCC(=O)[C@@H](C)[C@@H](OC(C)=O)[C@H](C)C[C@@H](C)[C@H]1OC(=O)C[C@@]2(O)CC=C(C)C(O2)C(C)=CCCC[C@H](O[C@H]2C[C@@H](OC(N)=O)[C@H](OC(C)=O)[C@@H](C)O2)C=C[C@H](C)C[C@H]1C,x,98,x,x,x,x
CCNC(=S)NC(=NCc1cccnc1)Nc1nc(C)cc(C)n1,5,94,i,16,65*,8
O=C(c1ccccc1)N1CCN(C(=O)c2nn3c(C(F)(F)F)cc(-c4ccco4)nc3c2Br)CC1,23,96,i,69*,-9,40
CCOC(=O)[C@]12CCCC=C1N(Cc1ccco1)C(=O)[C@H](CC(=O)N1CCOCC1)C2,x,94,x,x,x,x
CCOC(=O)c1c(-c2ccccc2)csc1NC(=O)CSc1ccccc1,3,102,i,6,-5,11
Cc1ccc(NC(=O)CNC(=O)c2ccc(Br)o2)nc1,u,96,x,x,-5,x
N=C1/C(=C\c2ccc(-c3cc(Cl)cc(Cl)c3)o2)C(=O)N=C2SC=C(c3ccccc3)N12,16,102,i,35,-6,-2
COc1ccccc1CN1CCC(n2nccc2NC(=O)CCOc2ccccc2)CC1,5,100,i,5,-12,75*
Cc1cc(C)n(CCNC(=O)[C@H]2O[C@@H](n3ccc(N)nc3=O)[C@H](O)[C@@H]2O)n1,x,97,x,x,-7,x
Cc1cc(C)n2c(=O)c3ccc(Cl)cc3nc2c1C#N,-1,102,i,0,5,-1
Cc1cccc(NC(=S)NC(=O)c2cccs2)n1,30,99,i,1,41*,22
CCOC(=O)c1cc(C#N)c(SCc2cccc3ccccc23)nc1C,32,102,i,-2,-4,2
O=C(Oc1ccc(-n2cnnn2)cc1)c1ccccc1,38,97,i,71*,-6,33
CN(C1CCCCC1)S(=O)(=O)c1ccc(NC(=S)NC(=O)c2cccs2)cc1,15,105,i,-6,43*,-1
COc1ccc(-c2ccc(C(=O)NC3CCCCC3)c3occc23)c(C)c1,x,92,x,x,3,x
Cc1ccc(OCC(=O)N2CCC(Cc3ccccc3)CC2)c([N+](=O)[O-])n1,x,98,x,x,-30,x
COc1cc(NC(=O)C2(C)CCN2C(C)C)cc(OC)c1OC (centres undefined),x,101,x,x,-10,x
COc1ccc(-n2c(SCC(=O)Nc3ccc4c(c3)OCO4)nc3c(c2=O)SCC3)cc1,25,97,i,-5,1,61*

# Screening results (PubChem)
